Compound activity from PubChem BioAssay.
HT1080NT lethal = kills 2HG-producing HT-1080-NT fibrosarcoma cells. HT-1080-NT fibrosarcoma viability, CellTiter-Glo ATP luminescence, 48 h. 360,000 compounds, 1.6% hits. AID 686970. Potency, µM (titrated, usually from 46.1 µM), hits mostly cytotoxic;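 note: NT is the 2HG producing partner of a matched IDH1 knockdown line; nearly all actives have a fitted effect of over 55% in size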
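Toxicity toward the 2HG-producing NT line was scored as %Activity, normalised to DMSO and no-cell wells, from CellTiter-Glo luminescence after 48 hours' treatment.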
HT1080 IDH1KD tx = HT-1080 IDH1 knockdown cell toxicity (counter line) | Potency, µM (series often up to 46.1 µM), usual class: cytotoxic | 360,000 compounds, 2% hits | AID 686971 | HT-1080 IDH1 knockdown viability, ATP luminescence, 48 h
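Knockdown cells (IDH1KD HT-1080) received compounds 2 h after plating at 750 cells/well and were kept 48 h at 37 °C in 5% FBS RPMI. A CellTiter-Glo luminescence read gave % activity for curve fitting.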
ATXN2 expr inh = inhibitors of ATXN2 expression; AID 1745845; Potency, µM (top dose mostly 57 µM), actives largely listed as inhibitors; 360,000 compounds, 0.72% hits; HEK-293 ATXN2-luciferase reporter, luminescence, 24 h; note: nearly all actives have a fitted effect of over 55% in size
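qHTS (up to 57 uM final) was run with 24 h compound exposure of reporter cells at 37 °C. Each well was multiplexed: SteadyGlo luminescence measured ATXN2-luciferase expression after a fluorogenic Gly-Phe-AFC viability readout (25 uM final).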
KB-3-1 cytotox = kills parental KB-3-1 adenocarcinoma cells. Potency, µM (series often up to 46.1 µM), hits mostly cytotoxic. KB-3-1 viability, CellTiter-Glo ATP luminescence, 72 h. 400,000 compounds, 1.4% hits; note: nearly all actives have a fitted effect of over 60% in size
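KB-3-1 cells, DMEM (no phenol red) + 10% FBS; compound by pin transfer, 72 h, 37 °C. Readout: CellTiter-Glo luminescence after 10 min. Data normalized, curve-fitted.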
S2 tox = reduces viability in counter-screen for ATXN expression inhibitors; AID 651635; 400,000 compounds, 0.49% hits; S2 cells (HEK-293 line with an ATXN2-luciferase reporter) viability, CellTiter-Fluor protease fluorescence, 24 h; Potency, µM (doses to about 56.7 µM), most hits filed as cytotoxic; note: nearly all actives have a fitted effect of over 40% in size
KB-V1 cytotox = kills drug-selected multidrug resistant KB-V1 cells | KB-V1 MDR cells viability, CellTiter-Glo, 72 h | Potency, µM (series often up to 46.1 µM), hits mostly cytotoxic | 400,000 compounds, 3.4% hits; note: nearly all actives have a fitted effect of over 60% in size
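Cells of the MDR subline KB-V1 are plated, dosed with compound at multiple concentrations, and incubated 72 h at 37 degrees C; CellTiter-Glo is then added and luminescence read after 10 min.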
Hits are given with their value; – = inactive; ? = inconclusive; · = no result given; ! = a repeat was not active; [ ] = remark or other dose. Shown are actives, neighbours in structure and some others; about 6.2% of the full set was active somewhere. Calls come from the whole dose curve; as a rule, active = well fitted curve in the direction sought with a large enough effect; inconclusive = small, poorly fitted or top-dose-only effect, or another doubt; inactive = no such curve, though single readings can be large; an effect the other way counts as inactive or inconclusive.

SMILES	HT1080NT lethal	HT1080 IDH1KD tx	ATXN2 expr inh	KB-3-1 cytotox	S2 tox	KB-V1 cytotox
COc1cc(-c2noc(C)c2/C=C/c2ccc(OC(C)=O)cc2)cc(OC)c1OC	0.366µM	0.517µM	–	0.731µM	?	1.3µM!
O=[N+]([O-])c1ccc(N2CCN(Cc3ccccc3)CC2)s1	–	–	–	–	–	?
CCC(NC(=O)c1cccc(Cn2cc([N+](=O)[O-])cn2)c1)c1ccc(C(C)C)cc1 (stereo not drawn)	–	?	–	?	–	7.3µM
O=C(Nc1ccc2oc(=O)ccc2c1)c1ccc(-c2cccc([N+](=O)[O-])c2)o1	10µM	8.2µM	–	26µM	·	–
CCOC(=O)c1cnc2c(ccc3ccccc32)c1Nc1ccccc1O	·	·	–	–	–	–
CCCNC(=O)CNC(=S)N(Cc1cc(OC)c(OC)c(OC)c1)C1CCCC1	–	–	–	–	–	16µM
O=C(CN1CCOCC1)Nc1ncc(Cc2ccccc2Cl)s1	–	–	–	–	?	?
Cc1cc(C(C)Nc2ccccc2)c2nc(N3CCOCC3)cc(=O)n2c1 (stereo not drawn)	·	·	–	·	·	·
Cc1ccc(S(=O)(=O)Nc2ccc(F)c(F)c2O)cc1	–	–	·	?	·	–
c1ccc(-c2nc(N3CCN(c4ccccc4)CC3)nc(-n3ccnc3)n2)cc1	11µM	?	–	?	–	23µM
COc1ccc(-c2coc3cc(OC(=O)N4CCOCC4)ccc3c2=O)cc1	–	–	–	–	–	?
Cc1cc2cc(CN(CC3CCCO3)C(=S)Nc3ccccc3)c(=O)[nH]c2cc1C (stereo not drawn)	11.6µM	?	–	7.31µM	?	–
O=C(Nc1ccc(F)cc1)c1ccccc1Oc1ccc(C(F)(F)F)cc1[N+](=O)[O-]	?	?	–	–	?	16.4µM
CCCCn1cc(S(=O)(=O)c2ccc(C)c(C)c2)c(=O)c2cc(F)c(N3CCN(C)CC3)cc21	·	·	·	–	·	–
CC(C)(C)C(=O)Nc1ccc2nc(SCCOc3ccccc3Cl)sc2c1	·	·	?	–	–	–
CN(N)c1nc(-c2ccccc2)nnc1C(F)(F)F	–	–	–	–	–	–
COc1c(C)cc(C(=O)C2CCCN(C(=O)C3=C(C)OCCO3)C2)cc1C (stereo not drawn)	–	–	·	–	–	20.6µM
COc1c(C)cc(Br)cc1C(=O)Nc1cccc(-c2nc3ncccc3o2)c1	–	–	22.4µM	?	31.6µM	?
CCc1nnc(NC(=O)C2CCCN(c3nc4ccccc4s3)C2)s1 (stereo not drawn)	–	–	–	–	–	15µM
CN1CCC(N(C)S(=O)(=O)c2ccc(NC(=O)COc3ccc(Br)cc3Cl)cc2)CC1	16.4µM	18.4µM	?	?	–	?
C=CCn1c(SCC(=O)c2[nH]c(C)c(C(C)=O)c2C)nnc1-c1ccncc1	–	–[9.24 µM]	–	–	–	–
COc1cccc(CNC(=O)C2CCN(C(=O)N3CCOc4ccc(Cl)cc43)CC2)c1OC	·	·	·	–	·	–
CCc1nc(SCc2nc3ccccc3[nH]2)c2oc3ccccc3c2n1	?	?	–	–	?	3.26µM
COc1c2ccoc2nc2c(OC)c(OC[C@H](O)C(C)(C)O)ccc12	·	·	·	·	–	·
O=c1c2ccccc2nnn1CSc1nnc(-c2cccs2)n1Cc1ccccc1	–	?	–	?	–	?
SMILES	HT1080NT lethal	HT1080 IDH1KD tx	ATXN2 expr inh	KB-3-1 cytotox	S2 tox	KB-V1 cytotox
Cc1c(C(=O)Nc2ccc(S(=O)(=O)N(C)C3CCN(C)CC3)cc2)oc2c(Cl)cccc12	?	?	25.1µM	?	·	?
O=C(NC1CC1)c1cc(-c2ccc(Br)cc2)nc2ccccc12	–	–	·	–	·	–
COc1ccc(C2=Nn3c(nnc3-c3ccncc3)SC2)cc1OC	?	?	–	?	–	–
COc1ccc(NS(=O)(=O)c2cc(NC(=O)c3ccc(=O)[nH]c3)ccc2N2CCCC2)cc1	?	2.1µM	–	3.7µM	?	–
CCN(CC)S(=O)(=O)c1csc(C(=O)NCc2ccccc2)c1	–	–	–	–	–	21µM
O=c1oc2ccccc2c(O)c1Cc1cc(Cl)c2cccnc2c1O	–	–	?	16.4µM	–	?
Cc1ccnc(N2C(=O)c3cccc4c([N+](=O)[O-])ccc(c34)C2=O)c1	5µM	2.8µM	?	–	·	–
CN(C)CC(O)COC(c1ccc(Cl)cc1)c1ccc(Cl)cc1 (stereo not drawn)	21µM	?	?	–	?	–
Cc1cc(Cl)ccc1N=c1ssnc1Cl	?	23.1µM	–	?	–	–
